The record followed here is PubChem BioAssay AID434947 (Broad Institute, 2010).

Hit rate of the full screen: of about 2,200 compounds, about 15 (0.7%) were called active.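 How the source made its calls: active means fitted half-maximal concentration for loss of luminescence signal no more than a set limit of log units above the top tested concentration; inconclusive means flat fit with 30 to 70% signal loss, or invalid fit; inactive means half-maximal concentration above that set limit.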 Shown is part of a subset that was picked to be rich in actives.

The assay is described as follows: ADP-Glo luciferase signal interference – biochemical, luminescence, cell-free, homogeneous, artefact control for GSK3beta inhibitor project, dose response (AID 434947).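 Further: kinase-free counter screen of ADP-Glo detection reagents for GSK3beta hits.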 Conditions: Cell-free ADP-Glo reagents, 5 uM ADP. (In ADP-Glo the light output rises with the ADP produced.)
For orientation: EC50 means the concentration giving half of the maximal effect. With `Cc1[nH]nc2c1C(c1cccs1)C1=C(CCCC1=O)N2` (stereo not drawn), the EC50 was > 30 µM (inactive).
As to `Cc1ccc(C(=O)O/N=C(\N)c2ccccn2)c(Cl)c1`, the EC50 is 26.6 µM (active).
For the compound `NS(=O)(=O)c1ccc(CCNC(=O)CSc2nc3ccsc3c(=O)n2C2CC2)cc1`, the EC50 is > 30 µM (inactive).
For `Cc1cc(C(=O)c2ccccc2)c(NC(=O)CN2CCOCC2)s1`, the EC50 was > 30 µM (inactive).
Take `COc1cccc2cc(C(=O)OC(C)C(=O)c3ccc(C)cc3)c(=O)oc12` (stereo not drawn): the EC50 was > 30 µM (inactive).
Take `Cc1ccc2c(c1)cc1c(=O)n(CC(=O)NCCN3CCCC3)nc(C)n12`: the EC50 was > 30 µM (inactive).
Consider `NS(=O)(=O)c1cc(C(=O)N=Nc2c(O)[nH]c3ccccc23)ccc1Cl`, for which the EC50 was > 30 µM (inactive).
The value for `Cc1ccccc1-c1nc(CN2CCC(C(=O)N3CCN(c4ccccn4)CC3)CC2)c(C)o1` was > 30 µM (inactive).
The figure for `CC1(C)CC(=O)C=C(Nc2ccc3c(c2)OCCO3)C1` is > 30 µM (inactive); for `Cc1cc(NC(=O)/C=C/c2cccc(F)c2)n(-c2nc3ccccc3[nH]2)n1` it is > 30 µM (inactive); for `CN1CCN(C(=O)Cn2ncc3c([nH]c4ccccc43)c2=O)CC1` it is > 11 µM (inactive).
`CCCn1c(SCC(=O)Nc2ccc(Cl)cn2)nnc1C1CC1`: the EC50 was > 30 µM (inactive).
`COc1ccc(NC(=O)c2sc(SC)nc2N)cc1`: the EC50 is > 30 µM (inactive).
Take `CCOc1cc(C2c3c(n[nH]c3C)C(=O)N2c2ccc(Br)cc2)ccc1O` (stereo not drawn): the EC50 is > 30 µM (inactive).
For `CCN1CCc2c(sc(NC(=O)Cc3ccccc3)c2C(N)=O)C1`, the EC50 was > 30 µM (inactive).
In the case of `COCCn1c(SCC(=O)Nc2ccc(Cl)c(S(=O)(=O)N(C)C)c2)nc2ccccc21`, the EC50 was > 30 µM (inactive).
Consider `NC(=O)c1ccc(Oc2ccc(Cl)c3ccccc23)c([N+](=O)[O-])c1`, for which the EC50 is > 30 µM (inactive).
Consider `Cn1c(=S)n(CCC(=O)O)c2ccccc21`, for which the EC50 is > 30 µM (inactive).
The value for `CC1(C)CC(=O)C2=C(C1)Nc1ccccc1NC2c1ccc(F)cc1` (stereo not drawn) was > 30 µM (inactive).
With `COc1cc(OC)c(OC)cc1CNCC1COc2ccccc2O1` (stereo not drawn), the EC50 was > 30 µM (inactive).
The value for `CNc1nc(N)c([N+](=O)[O-])c(NCC2CCCO2)n1` (stereo not drawn) was > 30 µM (inactive); that for `Cc1ccc2sc(N3CCN(CCNC(=O)c4ccco4)CC3)nc2c1C` was > 30 µM (inactive).
Take `CC(=O)C(Sc1ccc2nnc(-c3ccc(F)cc3)n2n1)C(C)=O`: the EC50 is > 30 µM (inactive).
With `COc1ccc(-c2nn(-c3ccccc3)cc2C(=O)O)cc1`, the EC50 is > 30 µM (inactive).
As to `CCOC(=O)/C(C#N)=C/c1cn(CCC(=O)O)nc1-c1ccccc1`, the EC50 was > 30 µM (inactive).
Consider `N#Cc1c(N)n(-c2cccc(O)c2)c2nc3ccccc3nc12`, for which the EC50 was > 30 µM (inactive).
On to `COc1cccc(C2C3=C(CCCC3=O)Nc3[nH]n(-c4ccccc4)c(=O)c32)c1` (stereo not drawn), for which the EC50 was > 30 µM (inactive).
Consider `CCc1ccc(CNC(=O)C2CCC(=O)N(CCc3ccc(Cl)cc3)C2)nc1` (stereo not drawn), for which the EC50 was > 30 µM (inactive).
The value for `CN(C)S(=O)(=O)c1cc(NC(=O)COC(=O)Cc2ccc(Br)cc2)ccc1Cl` was > 30 µM (inactive); that for `CCCN(CCC)CCCNc1ccc2nnc(-c3ccc(F)cc3)n2n1` was > 30 µM (inactive).
Take `CC(=O)Oc1cc(C)cc2oc(=O)cc(-c3ccccc3)c12`: the EC50 was > 30 µM (inactive).
Consider `Cc1ccc(C(=O)O/N=C(\N)c2ccccn2)c(C)c1`, for which the EC50 was 17.6 µM (active).
Turning to `O=C1Nc2cc(C(=O)NCCCN3CCOCC3)ccc2S/C1=C/c1ccccc1F`, the EC50 was > 30 µM (inactive).
On to `CCC(=O)Nc1ccc(Nc2nc(C)c([N+](=O)[O-])c(Nc3ccc(NC(=O)CC)cc3)n2)cc1`, for which the EC50 was > 30 µM (inactive).
Regarding `Cc1nn(-c2ccccc2)c2c1cc1c(=O)n(C)c(=O)nc-1n2-c1ccccc1F`, the EC50 was > 30 µM (inactive).
For `CN(CCO)c1cc(N2CCC3(CC2)OCCO3)c2nonc2c1[N+](=O)[O-]`, the EC50 was > 30 µM (inactive).
As to `N#Cc1cccc(-c2nnc(SCc3ccccc3C#N)o2)c1`, the EC50 was > 30 µM (inactive).
On to `COc1ccc2nc(Cl)cc(Cl)c2c1`, for which the EC50 was > 30 µM (inactive).
The figure for `O=C(N/N=C/c1ccc(-c2ccc(Cl)c(C(=O)O)c2)o1)c1cc2c(ccc3ccccc32)o1` is > 30 µM (inactive).
The figure for `O=C(O)COc1ccc(C(=O)c2ccccc2)cc1` is > 30 µM (inactive); for `Cc1cc([N+](=O)[O-])c(C)cc1-c1ccc(/C=N/n2cnnc2)o1` it is > 30 µM (inactive).
With `Cc1ccc(-c2cc(C(=O)NCCc3ccccn3)c3ccccc3n2)c(C)c1`, the EC50 is > 30 µM (inactive).
Take `COc1ccc(Cl)cc1NC(=O)CS(=O)(=O)c1cccc2nsnc12`: the EC50 is > 30 µM (inactive).
The figure for `O=C(O)c1ccccc1N/N=C\c1ccnc2ccccc12` is > 30 µM (inactive); for `Cc1cc(C(=O)OCCN2C(=O)c3ccccc3C2=O)c2ccccc2n1` it is > 30 µM (inactive).
Take `COc1cccc(Nc2nc(-c3ccccc3)nc3ccccc23)c1`: the EC50 is > 30 µM (inactive).
`COc1ccccc1Nc1nc(N(C)c2ccccc2)nc(N)c1[N+](=O)[O-]`: the EC50 is > 30 µM (inactive).
In the case of `COc1ccc(Nc2ccccc2C(=O)O)cc1`, the EC50 is > 30 µM (inactive).
`COc1ccc(C(=O)O/N=C(\N)c2ccccn2)cc1`: the EC50 is 15.5 µM (active).
Turning to `CCNC(=S)Nc1ccc2cn[nH]c2c1`, the EC50 is > 30 µM (inactive).
`CCn1c(/C=C/N(C(C)=O)c2ccccc2)[n+](CC)c2ccc(Cl)cc21`: the EC50 was > 30 µM (inactive).
`CC(C)N1C(=O)N(c2ccc(Cl)cc2)C(C)(O)CC1(C)C` (stereo not drawn): the EC50 is > 30 µM (inactive).
Consider `COC(=O)C1=C(C)N(Cc2ccccc2)C(=NCc2ccc(OC)cc2)N[C@H]1c1cccc(F)c1`, for which the EC50 was > 30 µM (inactive).
With `O=C(Nc1cc(-c2ccccc2)[nH]n1)c1ccccc1`, the EC50 was > 30 µM (inactive).
Take `COc1cc(C(c2nnnn2C(C)(C)C)N2CCN(c3nc4ccccc4s3)CC2)ccc1O` (stereo not drawn): the EC50 was > 30 µM (inactive).
The figure for `O=C(CS(=O)(=O)c1ccccc1)Nc1ncc([N+](=O)[O-])s1` is > 30 µM (inactive); for `CCCc1cc(O)c2c(C)cc(=O)oc2c1` it is > 30 µM (inactive); for `Cc1nc(NCCCn2ccnc2)c2ccccc2n1` it is > 30 µM (inactive).
The value for `Cn1c(=O)c2[nH]c(CCCC(=O)O)nc2n(Cc2ccccc2)c1=S` was > 30 µM (inactive); that for `N/C(Cc1nc2ccccc2s1)=N\O` was > 30 µM (inactive); that for `COc1ccc(C(=O)c2sc(Nc3ccccc3)nc2C)cc1` was > 30 µM (inactive).
On to `Cc1ccc(C(=O)N/N=C2\CCCc3ccccc32)c(C)c1`, for which the EC50 was > 30 µM (inactive).
With `CCCOc1ccc(-c2c(C(=O)N/N=C(\C)c3ccco3)nnn2-c2nonc2N)cc1`, the EC50 is > 30 µM (inactive).
On to `COC(=O)c1nnn(-c2nonc2N)c1CSc1ccc(Cl)cc1`, for which the EC50 is > 30 µM (inactive).
In the case of `c1ccc(OCCCn2nnc(-c3ccncc3)n2)cc1`, the EC50 was > 30 µM (inactive).
With `Cc1cnc(C(=O)OCC(=O)N2c3ccccc3CC2C)cn1` (stereo not drawn), the EC50 was > 30 µM (inactive).
Take `CC(C)CCNc1nc(N)c([N+](=O)[O-])c(NCC2CCCO2)n1` (stereo not drawn): the EC50 is > 30 µM (inactive).
For `COc1cc(/C=C2/SC(=Nc3ccc(O)cc3)NC2=O)ccc1O`, the EC50 was > 30 µM (inactive).
On to `COc1cccc(C(N)=O)c1`, for which the EC50 is > 30 µM (inactive).
The figure for `Cc1ccc2nc3c(cc2c1)c(NC(=O)c1ccccn1)nn3CC(C)C` is > 30 µM (inactive); for `CN1CCN(c2ccccc2NC(=O)c2ccc(Br)o2)CC1` it is > 30 µM (inactive); for `COc1ccc(-c2nn(-c3ccccc3)cc2N)cc1` it is > 30 µM (inactive).
The value for `Cc1[nH]nc2c1C(c1ccc(N(C)C)cc1)C1=C(CC(C)(C)CC1=O)N2` (stereo not drawn) was > 30 µM (inactive); that for `CC(C)OCCCN1CN(S(=O)(=O)c2cccc(Cl)c2)c2nc3ccccc3nc21` was > 30 µM (inactive); that for `COCc1c(C(=O)Nc2ccc(Cl)cc2F)oc2ccccc12` was > 30 µM (inactive).
On to `O=C(CCc1ccccc1)Nc1ccc2c(c1)OCCO2`, for which the EC50 was > 30 µM (inactive).
`COc1ccc(C(=O)O/N=C(\C)c2ccccc2)cc1`: the EC50 is 24 µM (active).
In the case of `CN1CCN(c2nc(-c3ccccc3)nc(-c3ccccc3)c2C#N)CC1`, the EC50 was > 30 µM (inactive).
As for `CCCCc1cc(=O)oc2cc(C)cc(OC(C)C(=O)O)c12` (stereo not drawn), the EC50 is > 30 µM (inactive).
Consider `Cc1cc(C)c(C)c(S(=O)(=O)Nc2ccccc2C(=O)NCCCn2ccnc2)c1C`, for which the EC50 is > 30 µM (inactive).
Turning to `Cn1cc(S(=O)(=O)NCc2ccc(F)cc2)c(=O)n(C)c1=O`, the EC50 was > 30 µM (inactive).
For `CCN(CC)Cc1c(O)ccc2occ(C(=O)c3ccc(OC)cc3)c12`, the EC50 was > 30 µM (inactive).
In the case of `Cc1ccc(-c2nc(Nc3cccc(O)c3)c3ccccc3n2)cc1`, the EC50 was > 30 µM (inactive).
Regarding `O=c1c2[nH]c3ccccc3c2ncn1C1CCCCC1`, the EC50 is > 30 µM (inactive).
Consider `N#Cc1ccc(CSc2nnc(-c3ccncc3)o2)cc1`, for which the EC50 is > 30 µM (inactive).
Take `O=C(Nc1ccccc1)Nc1ccncc1`: the EC50 was > 30 µM (inactive).
With `Cc1ccnc(NC(=O)c2ccc([N+](=O)[O-])o2)c1`, the EC50 is > 30 µM (inactive).
The value for `NNC(=O)CNC(=O)c1ccc(F)cc1` was > 30 µM (inactive).
The figure for `Cc1ccc2c(C)c(C(=O)Nc3nnc(C)s3)oc2c1` is > 30 µM (inactive); for `Nc1nc(NCCCN2CCOCC2)nc(Nc2ccc(Cl)cc2)c1[N+](=O)[O-]` it is > 30 µM (inactive); for `N#Cc1c(-c2ccccc2)nc(SCC(=O)Nc2ccc(OC(F)(F)Cl)cc2)[nH]c1=O` it is > 30 µM (inactive).
Turning to `Cc1ccc(S(=O)(=O)/N=C2/NC(=O)/C(=C/c3ccccc3)S2)cc1`, the EC50 is > 30 µM (inactive).
Regarding `COc1ccc(N(C(=O)c2ccncc2)S(=O)(=O)c2cccc([N+](=O)[O-])c2)cc1`, the EC50 is > 30 µM (inactive).
